Measured values: PubChem BioAssay (NCI)
About 79,000 compounds went through this panel and 15% of them were active in at least one assay; those are over-represented in the sample as a whole. A number with no mark means an inactive call. Calls of active or inactive are those of the source. No stated cut-off is given here; in the data, active means growth inhibition above about 70%; inactive means the rest.

Assay: NCI Yeast Anticancer Drug Screen. Data for the mgt1 strain (AID 153)
Conditions: S. cerevisiae mgt1 mutant growth inhibition; at 100.0 µM; active compounds read high
How it was run: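 mgt1 yeast grown with test compound; read-out is growth inhibition versus vehicle-treated cultures.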

| SMILES | growth inhibition |
| --- | --- |
| CCC/C(Cl)=N\OC(=O)Nc1cccc(C(F)(F)F)c1 | 66% |
| [O-][n+]1c2ccc(O)cc2nc2ccc(Cl)cc21 | 81% (active) |
| Clc1ccccc1C1OC1c1ccccc1Cl (stereo unspecified) | -27% |
| c1ccc2c(c1)c1ncccc1c1nccnc21 | -2% |
| CC(=O)Nc1ccc2c(c1)C(=Nc1ccc(C(=O)O)cc1)c1ccccc1-2 | 91% (active) |
| COc1ccc(OC)c2cc3ccccc3cc12 | 24% |
| COc1cc(C2c3cc4c(cc3OC(NNc3ccccc3)C2C)OCO4)cc(OC)c1OC (stereo unspecified) | 89% (active) |
| O=C1c2cc([N+](=O)[O-])ccc2-c2cccc(F)c21 | 28% |
| CCCCCCCCCCCC(=O)N(C)C | 99% (active) |
| CCCCCCCCCCCC1=C(O)C(=O)C=C(O)C1=O | 91% (active) |
| Cc1ccc(CSC(N)=Nc2ccccc2)cc1C | 81% (active) |
| CCCCCCCCCCC1CCC(=O)O1 (stereo unspecified) | 100% (active) |
| O=[N+]([O-])c1cc(CCl)ccc1CCl | 97% (active) |
| Nc1ccc2c(c1)C(=O)c1cccc(N)c1C2=O | 81% (active) |
| CCCCCCCCCCNC(=O)OCC | 99% (active) |
| CC1=C(C)Cc2c(O)ccc(O)c2C1 | 29% |
| COc1ccc2c(c1)C(=O)c1ccccc1C2 | 10% |
| CCC(=O)OCCn1c2nc(=O)[nH]c(=O)c-2nc2cc(C)c(C)cc21 | 88% (active) |
| O=C(OCCN1CCCCCC1)C(c1ccsc1)C1CCCCC1 (stereo unspecified) | 37% |
| Oc1c(Br)cc(Br)cc1C1CCCCC1 | 98% (active) |
| CC1(C)[C@@H]2CC[C@]1(C)[C@H](OC(=O)CSC#N)C2 | 98% (active) |
